Results published in the supplement of paper PMC6555819.

How the values were obtained:
Experiment in all cases: PBM binding z-score (relative to random genomic background probes); higher = stronger binding; sequences stand for … in GC…GCGATTGACAGCGTAGAATGAAGG
[1] = tested on: PPARg:RXRa DBDmut IVT, anti-RXR (DBD mutation: RXRa K156A/R161A, NR concentration 270 nM, RXRa partner concentration 90 nM)
Method in brief: (§1)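 Regression normalization was applied to scanned fluorescence from custom Agilent 4×180K protein-binding microarrays. Before scanning, arrays were incubated 1 h with ligand-free nuclear receptor dimers, and binding was detected with antibodies against each partner (one per run). Binding z-scores use the random background probes as reference.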

[2] = tested on: PPARg:RXRa IVT, anti-PPARg (NR concentration 270 nM, RXRa partner concentration 90 nM)
Method in brief: as §1

[3] = tested on: PPARg DBDmut:RXRa IVT, anti-PPARg (DBD mutation: PPARg1 K132A/R137A, NR concentration 270 nM, RXRa partner concentration 90 nM)
Method in brief: as §1

[4] = tested on: PPARg DBDmut IVT, anti-PPARg (DBD mutation: PPARg1 K132A/R137A, NR concentration 270 nM)
Method in brief: as §1

[5] = tested on: PPARg homodimer (NR concentration 180 nM)
Method in brief: as §1

[6] = tested on: PXR:RXRa (NR concentration 270 nM, RXRa partner concentration 90 nM)
Method in brief: as §1

[7] = tested on: PXR homodimer (NR concentration 270 nM)
Method in brief: as §1

[8] = tested on: RARa:RXR (NR concentration 270 nM, RXRa partner concentration 90 nM)
Method in brief: as §1

[9] = tested on: RARa homodimer (NR concentration 270 nM)
Method in brief: as §1

[10] = tested on: RARb:RXRa (NR concentration 270 nM, RXRa partner concentration 90 nM)
Method in brief: as §1

Sequence	PBM binding z-score [1]	PBM binding z-score [2]	PBM binding z-score [3]	PBM binding z-score [4]	PBM binding z-score [5]	PBM binding z-score [6]	PBM binding z-score [7]	PBM binding z-score [8]	PBM binding z-score [9]	PBM binding z-score [10]
TCATTTAGGTAAAAGGTGAAAGTCGGTGTGGTAA	4.84	4.91	0.936	1.44	2.08	1.42	0.93	2.74	1.77	2.05
ACTAGCAGGCCAAGTTTGGGTCACTCATACAAAG	1.29	1.09	-0.419	-0.428	0.652	0.707	-0.211	1.55	-0.601	1.53
CGACCTAGGTCAAGGACAGTGAATCTCCGCACGC	4.04	3.83	0.362	-0.346	2.36	1.6	-0.248	2.45	0.805	4.13
GATACAGGGTCAGCTAGAGGCAAGAGTATGGAAA	0.7	2.39	-0.415	-0.265	0.979	2.1	-0.207	2.8	0.136	3.97
CGTCAAAGTTAAACTAAGGTAACGTAAAGCACGC	0.269	0.719	0.529	0.672	0.0557	0.525	0.364	1.08	0.284	0.845
AGTCAAAGTCCACTAGGTAACGTAAGATTCAGCT	1.22	1.83	0.418	0.228	0.527	-0.372	0.0413	-0.205	0.764	1.44
ACAGACAGGTCATGAAGGTAACTCAGGCTATCAT	1.59	2.7	1.81	1.12	1.73	2.95	0.934	3.74	0.881	3.9
CGAACTAGGTCATCCAGGACGGTGAATACATTGA	7.81	8.21	2.02	0.711	0.484	1.5	0.391	2.02	0.0502	3.78
CCGACTGGGTCAGAAAGGTTACCATACCATCCGG	3.31	3.92	0.245	-0.526	2.08	2.48	0.43	3.17	0.179	3.15
CCTGCTAGGCCAATGGTCAGCTAAAGCAGCTCGC	0.832	0.413	-1.62	-1.52	-0.65	-0.919	-0.736	-0.768	-0.677	0.755
CCATACGGGTCACTCCAGGTTATAGCATCGGAGT	1.6	3.66	-0.54	0.0685	1.66	4.94	0.464	3.54	0.63	3.54
AATACAGGGTCATCGTAGGCTAGAGTACGCACAG	3.07	3.89	1.38	0.798	1.99	4.52	0.956	4.85	1.03	4.33
CGTCAAAGTTCAACTAAGGTAACGTAGAGCACGC	0.564	2.32	0.885	0.785	3.17	5.54	3.81	4.57	1.67	5.24
AGAATGAGGTTATACGTAGATAAGGGAAGAAAGT	2.89	2.2	1.07	1.1	0.963	1.17	0.795	1.65	0.439	1.37
TTACCAAGGTGATCTGAGGTCGTTGATCCAACTC	0.904	1.97	0.232	-0.0515	1.46	5.06	1.41	2.02	0.209	1.55
GCGACTGGGGCATCAGCGGGTTACCATAACTTAA	3.43	2.86	-0.728	-1.07	0.437	-0.0944	-0.517	0.346	-0.439	0.729
CGTCCAAGGTCAGCAGGTCAGTGGAAGCGACGTG	2.83	3.58	-0.161	-0.183	2.96	3.57	0.377	4.3	0.462	5.23
GATACAGGGACAGCTAGAGGCCAGAGTATGGAAA	-0.328	-0.138	-0.157	-0.323	0.377	-0.289	0.168	0.0222	0.173	0.833
ATCTCTAGGTAAGACTCAGTCCAGTGAAGAACGC	1.91	1.22	-0.449	2	0.717	-0.0905	0.481	-0.0301	0.973	0.0795
CCTAGCAGGCCAATCTCGGTCACTCAAGGCTTGA	1.96	1.29	-0.633	-1.57	0.0271	-0.17	-0.412	0.0359	-0.713	1.34
CCAGACACGTGAGAAGGTAACTCAGCCTCGATTA	-0.227	-0.531	-0.51	-0.51	0.168	-0.212	0.145	-0.206	0.356	-0.318
TCAGACAGGTGAAGGTAACCCAGGTACGCAGTCG	2.61	2.16	0.501	-0.304	0.633	0.747	0.22	0.961	0.035	1.44
CGACCTAGGTCAGAACAGGACAGTGAAGGATGAT	2.58	2.09	-0.486	-0.795	1.04	1.42	-0.195	0.948	0.342	3.33
